Source: PubChem BioAssay (The Scripps Research Institute Molecular Screening Center)
TEAD-YAP inh = TEAD-YAP interaction inhibition, primary screen, TEAD-YAP interaction inhibitor project, luminescence, HEK-TIYL cells. inhibition, % at 9.12 µM. 640,000 tested, 1.4% active. TEAD-Gal4/YAP UAS-luciferase luminescence; in the data active means inhibition above about 32%;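 further: 0% = median of test compound wells and 100% = reference inhibitor wells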
FBW7 activator = FBW7 E3 ligase activators, primary screen, biochemical, AlphaScreen, human | F-box/WD repeat-containing protein 7 (Homo sapiens), Q969H0 | AlphaScreen FBW7–phospho-cyclin E peptide binding, activator screen | normalized activity (activation), % at 26.1 µM | 650,000 tested, 0.13% active | AID 1259310, 2017; in the data active means normalized activity above about 1.9%;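 further: purified mutant Fbw7 with reduced substrate affinity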
MITF primary = MITF inhibitors, primary screen, biochemical, AlphaScreen, human. Microphthalmia-associated transcription factor (Homo sapiens), O75030. 650,000 tested, 0.91% active. inhibition, % at 2.6 µM. AlphaScreen MITF homodimerization, bead proximity signal. AID 1259374, 2018; in the data active means inhibition above about 50%;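 further: 0% = vehicle wells with protein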
GPR151 ag = activators of human GPR151, primary screen, cell-based, PathHunter beta-arrestin, luminescence; G-protein coupled receptor 151 (Homo sapiens), Q8TDV0; PathHunter beta-arrestin GPR151 cells; activation, % at 11.2 µM; 650,000 tested, 1% active; AID 1508602, 2020; in the data active means activation above about 4.9%;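 further: 0% = median of compound wells and 100% = cells with positive control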
Target sequence (Q8TDV0 whole entry, looked up): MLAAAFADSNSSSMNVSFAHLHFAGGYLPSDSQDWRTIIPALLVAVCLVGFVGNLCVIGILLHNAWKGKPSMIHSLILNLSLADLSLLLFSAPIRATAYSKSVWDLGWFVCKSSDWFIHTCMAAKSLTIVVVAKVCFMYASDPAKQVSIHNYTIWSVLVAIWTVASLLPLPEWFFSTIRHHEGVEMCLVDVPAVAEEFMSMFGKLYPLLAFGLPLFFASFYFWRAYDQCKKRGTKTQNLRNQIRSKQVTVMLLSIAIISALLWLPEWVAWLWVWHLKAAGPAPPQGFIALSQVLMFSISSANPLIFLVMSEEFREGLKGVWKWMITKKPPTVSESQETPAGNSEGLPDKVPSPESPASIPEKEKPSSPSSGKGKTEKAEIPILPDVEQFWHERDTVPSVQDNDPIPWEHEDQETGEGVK
* marks the source's active call; other numbers are inactive results; . = not tested or not shown. An excerpt weighted towards active compounds, which were near 3.5% of everything screened.

SMILES | TEAD-YAP inh | FBW7 activator | MITF primary | GPR151 ag
COc1ccc(Br)cc1C1=N/C(=C\c2cccs2)C(=O)O1 | 1 | 0 | 8 | 1
Cc1ccc(-c2nc3ccccc3s2)cc1N | 54* | 0 | 1 | -10
Oc1ccc(CN2CCN(c3ccccc3F)CC2)c2cccnc12 | -2 | -1 | 20 | 1
CC(=O)c1ccc(N2C(=O)/C(=C3/C(=O)N(C(C)=O)c4ccccc43)SC2=S)cc1 | -5 | 0 | 7 | -1
Cc1cnc(Nc2ccc(-n3cnc(N4CCOCC4)n3)cc2)cc1Nc1ccccc1C(N)=O | 82* | 0 | -6 | 4
O=C(CCN1C(=O)c2ccccc2S1(=O)=O)Nc1nccs1 | -3 | 0 | 5 | -1
Cc1ccc(C(=O)N/N=C/c2ccc(O)c(O)c2O)c(C)c1 | -16 | -1 | 57* | 0
COC(=O)C1=C(C)N(c2cccc(OC)c2)C(=O)/C1=C\c1ccc(O)cc1 | -28 | 0 | 15 | -2
COCCNC(=S)Nc1ccccc1Cl | 8 | 0 | 1 | 1
COc1ccc(CCN(C)C2CCCN(CCCn3cccn3)C2)cc1OC (configuration not stated) | -8 | 0 | 8 | 1
O=C(c1ccccc1)N1C(=O)c2ccccc2C1=O | -4 | 2.5* | 26 | 1
CCOc1cc(Br)cc(/C=N/NC(=O)c2cccnc2)c1O | 78* | -1 | 53* | 0
CCCNC(=O)c1cc(S(=O)(=O)N2CCc3ccccc32)cn1C | 32* | 0 | -6 | 3
O=C(Nc1ccc(C(F)(F)F)cc1)c1cc(S(=O)(=O)N2CCc3ccccc32)ccc1F | -10 | 0 | -2 | -1
c1ccc(-n2cnc3c(NCc4nc5ccccc5[nH]4)nc(Nc4cccnc4)nc32)cc1 | 73* | 0 | 9 | -3
OCC1CCN(C2CCCN(Cc3ccccc3C(F)(F)F)C2)CC1 (configuration not stated) | -4 | 0 | -1 | -2
CCn1c(=C2C(=O)NC(=O)NC2=O)c2cccc3cccc1c32 | 15 | -1 | 61* | -1
C=CCc1cc(Cl)ccc1OCCNCCOC | 5 | 0 | 44 | 4
CCOC(=O)CCNC(=O)N1CCCC(C(=O)c2ccc(OC)cc2C)C1 (configuration not stated) | 0 | 0 | -7 | -2
COc1cc(Nc2nccn3c(-c4cccc(N)c4)cnc23)cc(OC)c1OC | 43* | -1 | 2 | 0
COc1cccc2c(C)cc(N3CCN(C)CC3)nc12 | -6 | 1.9* | 16 | 0
Cc1ccc(C2CC(c3cccs3)=NN2C(=O)CSc2nnc(CNC(=O)c3cccs3)n2-c2cccc(C)c2C)cc1 (configuration not stated) | 0 | 0 | 0 | 1
N#Cc1ccsc1NC(=O)c1ccc(Br)cc1 | -25 | 0 | -1 | -1
O=C(Nc1nc2ccc(NC(=O)C34CC5CC(CC(C5)C3)C4)cc2s1)C1CCCCC1 | 53* | 0 | 21 | -2
COc1ccc(NC(=O)/C=C/c2ccc([N+](=O)[O-])cc2)c(OC)c1 | 2 | 0 | -10 | 1
SMILES | TEAD-YAP inh | FBW7 activator | MITF primary | GPR151 ag
Cc1nc(SCC(=O)N(C)CCC#N)c2c(-c3cccs3)csc2n1 | -9 | 1 | 11 | -1
CC(=O)Nc1ccc(C(=O)N/N=C/c2ccccc2F)cc1 | -4 | 0 | 10 | 3
COc1ccc(N=C2NC(=O)C(C)S2)cc1 (configuration not stated) | -4 | 0 | -20 | -2
Cc1ccc(C)c(NC(=O)CN(C)C(=O)CCl)c1 | 73* | 0 | -1 | -1
COC(=O)c1ccc(Nc2c(-c3ccc(Cl)cc3)c(=O)c2=O)cc1 | -5 | 0 | -1 | 0
Oc1c(C(c2ccccn2)N2CCCC2)ccc2cccnc12 (configuration not stated) | 67* | 0 | 107* | 2
COc1ccc(Br)cc1/C=N/Nc1nnc2c(n1)[nH]c1ccccc12 | -4 | 2.1* | 19 | 0
NC(=O)c1sc2nc3c(c(-c4cccs4)c2c1N)CCC3 | 44* | 0 | 3 | -1
CCc1c(C)sc2ncn3c(=O)n(CCN4CCCC4)nc3c12 | 1 | 21* | 18 | 0
Cc1cc(Nc2ccccc2)n(-c2ccc([N+](=O)[O-])cc2)n1 | -3 | 0 | 13 | 0
Cc1ccc(C(=O)NCc2ccccc2)o1 | 3 | 0 | 10 | 0
CCc1nc2nc(C)cc(N3CCN(c4ccccc4OC)CC3)n2n1 | 34* | 0 | -5 | -1
Cc1ccnc(NC(c2ccccn2)c2ccc3cccnc3c2O)c1 (configuration not stated) | 71* | -1 | 70* | -1
Cc1ccc(Nc2ccc3nonc3c2[N+](=O)[O-])c(C)c1 | -7 | 2.5* | 16 | 2
CCCNC(=O)c1ccc2c(c1)ncn2-c1ccccc1OCC | -1 | 0 | 4 | 0
CC1CN(C2CCN(Cc3ccc(Br)cc3)CC2)CC(C)O1 (configuration not stated) | 5 | 0 | 46 | 2
CCOC(=O)CC1C(=O)NCCN1C(=S)NC(=O)c1ccc(Br)o1 (configuration not stated) | -3 | 0 | 5 | 1
Cc1cccc(Nc2ccc([N+](=O)[O-])cc2S(N)(=O)=O)c1 | 36* | 0 | 9 | -2
CCCOc1ccc(N2CCN(C(=O)COc3ccc(F)cc3)CC2)nn1 | 7 | 3.3* | -5 | 1
CC(C)NC(=O)Cn1c2ccccc2n2c(SCC(=O)N3CCOCC3)nnc12 | 0 | 0 | 3 | 2
COc1ccc(CCN2CCC(c3nc(-c4ccccc4)no3)CC2)cc1OC | 4 | 0 | 3 | 2
Cc1[nH]n(-c2ccc(Br)cc2)c(=O)c1/C=N/NC(=O)c1ccccc1[N+](=O)[O-] | -1 | 0 | 4 | -2
COc1ccc(-c2noc(CCC(=O)Nc3ccc(C)cc3)n2)cc1 | -12 | 0 | -2 | 2
O=C(NC1CC1)c1cncc(-c2cccs2)c1 | -7 | 0 | 18 | 0
O=C(CN1C(=O)[C@@H]2CCCN2C(=O)c2ccccc21)Nc1ccccc1F | 8 | 0 | 4 | -1
COc1cccc(CN2CCC(C(=O)N3CCc4ccccc4C3)CC2)c1O | 1 | 1 | 51* | 1
c1ccc2[nH]c(CNc3nc(N4CCN(Cc5ccc6c(c5)OCO6)CC4)nc4c3ncn4-c3ccsc3)nc2c1 | 85* | 0 | -3 | 0
COc1ccc(-c2cnnc(NCc3cnc(C)cn3)n2)cc1 | 0 | 0 | 8 | 1
